Our source for the growth values is PubChem BioAssay (NCI).

The panel holds about 83,000 compounds, 20% with a hit somewhere; the sample as a whole holds those more often.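 Cell lines were cultured in 96-well plates, exposed to a single compound concentration, and assessed for percent growth 48 hours later.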 Unmarked numbers belong to inactive results. Activity calls are given as the source filed them. How the source made its calls: active means growth percent below 10; inactive means the rest.

Among the test systems are HCT-15 colon; HT29 colon; SNB-75 CNS; SNB-19 CNS; U251 CNS; PC-3 prostate; SK-MEL-5 melanoma; UACC-62 melanoma; LOX IMVI melanoma; SK-MEL-28 melanoma.
Assay in all cases: NCI-60 one-dose screen, 48 h (100 = growth as untreated, 0 = no growth, -100 = all killed)
Common to all, as to conditions: 10 µM unless noted

In the case of `CCCCCSC1C2C(=O)C(Br)=CC13CCNc1c(O)c4c5c(c13)=[N+]2CCC=5C=N4` (stereo not given), the growth was -47.6% (active) in the assay with HCT-15 colon; -31.8% (active) with HT29 colon; -88.8% (active) in the assay with SNB-75 CNS; -65.5% (active) with SNB-19 CNS; -73.3% (active) with U251 CNS; -0.922% (active) with PC-3 prostate. Also, the growth was -95.2% (active) with SK-MEL-5 melanoma, -51.2% (active) in the assay on UACC-62 melanoma, -71% (active) in the assay with LOX IMVI melanoma and -18.2% (active) with SK-MEL-28 melanoma.

For the compound `CC(=O)Oc1ccccc1C(=O)NCCC[Se]C#N`, the growth was -30.6% (active) in the assay with HCT-15 colon; 91.1% with HT29 colon; -35.1% (active) in the assay on SNB-75 CNS; -70.3% (active) in the assay on SNB-19 CNS; -62.1% (active) with U251 CNS; 20.6% in the assay with PC-3 prostate. The growth with SK-MEL-5 melanoma was 35.4%; with UACC-62 melanoma it was 71.3%; with LOX IMVI melanoma, -49% (active); in the assay with SK-MEL-28 melanoma it was 7.94% (active).

Consider `C[C@]12CCc3sc(-c4ccccc4O)nc3C1=CC[C@@H]1[C@@H]2CC[C@]2(C)C(=O)CC[C@@H]12`, for which the growth was 98% in the assay on HCT-15 colon; 104% with HT29 colon; 95.5% in the assay on SNB-75 CNS; 101% in the assay on SNB-19 CNS; 102% in the assay on U251 CNS; 98.9% in the assay on PC-3 prostate. Further, the growth in the assay on SK-MEL-5 melanoma was 110%; with UACC-62 melanoma it was 94.3%; in the assay with LOX IMVI melanoma, 104%; in the assay with SK-MEL-28 melanoma, 113%.

`C/C(=C\c1ccn(-c2ccccc2N)n1)[C@@H]1C[C@@H]2O[C@]2(C)CCC[C@H](C)[C@H](O)[C@@H](C)C(=O)C(C)(C)[C@@H](O)CC(=O)O1`: the growth was 16.6% in the assay with HCT-15 colon; 15.1% with HT29 colon; -4.54% (active) with SNB-75 CNS; 29.1% with SNB-19 CNS; 27.2% with U251 CNS; 14.3% in the assay on PC-3 prostate. For the same compound, the growth in the assay on SK-MEL-5 melanoma was 12.2%; with UACC-62 melanoma it was 19.9%; in the assay on LOX IMVI melanoma, 28.5%; with SK-MEL-28 melanoma it was 58.8%.

For `CCCC[C@H](NC(=O)[C@H]1CCCCN1C)C(=O)N(C)[C@H](C[C@@H](OC(C)=O)c1nc(C(=O)N[C@@H](Cc2ccccc2)C[C@H](C)C(=O)OCC)cs1)C(C)C`, the growth with HCT-15 colon is 20.4%; with HT29 colon it was -16.4% (active); with SNB-75 CNS, 41.9%; in the assay with SNB-19 CNS, 37.5%; in the assay with U251 CNS it was 5.09% (active); with PC-3 prostate, 17.5%. The growth is -26% (active) in the assay with SK-MEL-5 melanoma, 46.2% in the assay with UACC-62 melanoma, 17.9% with LOX IMVI melanoma and 67.4% in the assay with SK-MEL-28 melanoma.

`O=C([O][Hg][CH2]C1COCC([CH2][Hg][O]C(=O)c2ccccc2)O1)c1ccccc1` (stereo not given): the growth with HCT-15 colon is -83% (active); in the assay with HT29 colon, 50.4%; in the assay with SNB-75 CNS it was 92%; with SNB-19 CNS, 102%; in the assay with U251 CNS, 58.9%; with PC-3 prostate, 91.9%. Also, the growth with SK-MEL-5 melanoma is 102%; in the assay on UACC-62 melanoma, 91%; in the assay with LOX IMVI melanoma, 11.4%; in the assay on SK-MEL-28 melanoma, 115%.

In the case of `[Au+].[N-]=C=O.c1ccc(CN2[CH-]N(Cc3ccccc3)C(c3ccccc3)=C2c2ccccc2)cc1`, the growth in the assay with HCT-15 colon is 51.9%; with HT29 colon, 88.4%; with SNB-75 CNS, 79.2%; in the assay with SNB-19 CNS, 58.7%; in the assay with U251 CNS, 47.8%; in the assay with PC-3 prostate, 84.1%. Also, the growth in the assay with SK-MEL-5 melanoma is 96.9%; in the assay with UACC-62 melanoma it was 78%; in the assay with LOX IMVI melanoma, 94.7%; in the assay with SK-MEL-28 melanoma, 92.8%.

In the case of `C[C@]12CC[C@H]3[C@@H](CC[C@]4(O)C[C@@H](O[C@@H]5O[C@H](CO)[C@@H](O[C@@H]6OC[C@@H](O)[C@H](O)[C@H]6O)[C@H](O)[C@H]5O)CC[C@]34C=O)[C@@]1(O)CC[C@@H]2C1=CC(=O)OC1`, the growth in the assay with HCT-15 colon was -9.5% (active); in the assay on HT29 colon, 3.12% (active); in the assay on SNB-75 CNS it was 28%; in the assay with SNB-19 CNS it was 26%; in the assay with U251 CNS, 4.09% (active); in the assay on PC-3 prostate it was 4.54% (active). The growth with SK-MEL-5 melanoma is -14.1% (active); in the assay on UACC-62 melanoma, 1.05% (active); in the assay on LOX IMVI melanoma it was -37.3% (active); with SK-MEL-28 melanoma, 41.6%.

As to `Cc1cnc(/C=C/C(=O)O)cc1-c1cc2c(cc1C)C(C)(C)CCC2(C)C`, the growth was 53.9% in the assay with HCT-15 colon; 68.3% in the assay on HT29 colon; 62.5% in the assay with SNB-75 CNS; 97.4% with SNB-19 CNS; 70.9% in the assay with U251 CNS; 74.8% in the assay on PC-3 prostate. For the same compound, the growth in the assay on SK-MEL-5 melanoma was 62.8%; in the assay with UACC-62 melanoma, 65.8%; in the assay with LOX IMVI melanoma, 47.9%; in the assay with SK-MEL-28 melanoma, 41.5%.

`CCOC(=O)CCN(C)C1=Nc2ccc(Cl)cc2C(c2ccccc2)=[N+]([O-])C1`: the growth in the assay on HCT-15 colon was 105%; with HT29 colon, 82%; in the assay with SNB-75 CNS it was 99.5%; in the assay on SNB-19 CNS, 99.3%; in the assay with U251 CNS it was 100%; with PC-3 prostate, 91%. The growth is 100% in the assay with SK-MEL-5 melanoma, 93.4% in the assay with UACC-62 melanoma, 99.8% in the assay with LOX IMVI melanoma and 121% with SK-MEL-28 melanoma.

For `O=[N+]([O-])c1c(Br)sc(Br)c1[N+](=O)[O-]`, the growth in the assay on HCT-15 colon is -13.9% (active); in the assay on HT29 colon, -58% (active); in the assay with SNB-75 CNS, 63.1%; in the assay on SNB-19 CNS, 76%; in the assay with U251 CNS it was -31% (active); in the assay with PC-3 prostate it was 67.5%. Further, the growth is 51.4% with SK-MEL-5 melanoma, -1.09% (active) in the assay with UACC-62 melanoma, -65.3% (active) in the assay with LOX IMVI melanoma and 57.3% in the assay with SK-MEL-28 melanoma.

Regarding `CC1=C(CNO)C2=C(C)C3(CC3)[C@@](C)(O)C(=O)C2=C1`, the growth was 12.1% with HCT-15 colon; 41.4% in the assay on HT29 colon; -58.8% (active) in the assay on SNB-75 CNS; 4.3% (active) with SNB-19 CNS; -13.6% (active) in the assay on U251 CNS; 5.59% (active) in the assay on PC-3 prostate. Also, the growth with SK-MEL-5 melanoma is -67.4% (active); with UACC-62 melanoma, 28.7%; in the assay with LOX IMVI melanoma, 52.8%; in the assay with SK-MEL-28 melanoma it was 50.2%.

`Cc1ccc(C(Cc2ccccc2)NCCO)cc1` (stereo not given): the growth is 103% in the assay with HCT-15 colon; 65.4% with HT29 colon; 87.1% in the assay with SNB-75 CNS; 99.3% with SNB-19 CNS; 87.8% in the assay with U251 CNS; 69.4% with PC-3 prostate. Also, the growth in the assay on SK-MEL-5 melanoma was 98.4%; in the assay on UACC-62 melanoma it was 94.7%; in the assay with LOX IMVI melanoma, 100%; with SK-MEL-28 melanoma it was 61.9%.
